Laboratory results published in ChEMBL document CHEMBL1201862, “PubChem BioAssay data set” (2004).
These assays gave more results; the selection is not random.

The molecules below were run against Acyl-homoserine lactone acylase PvdQ (Pseudomonas aeruginosa (strain LESB58)) (UniProt Q9I194) (assay: Pseudomonas aeruginosa growth inhibition with EDDHA – absorbance, plate reader, cherry-picks, dose response (AID 602389)).
Format: functional

AbsAC35, active:
C=CCOC(=O)c1ccc(-n2cnc(C)n2)nc1 89.1 µM, COc1ccc(C2=C(C=O)Cc3ccccc3O2)cc1 210 µM, N#CN(Cc1ccccc1)Cc1ccccc1 477 µM, N#Cc1cc(-c2ccccc2)cnc1Cl 74.1 µM, C#CCSc1ncc(-c2ccccc2)cn1 214 µM
